# The whole screen tested about 350,000 compounds, of which about 31,000 (8.9%) were called active. Not shown: some 15% with an inconclusive outcome. For the sample, actives were picked, then their nearest neighbours and some compounds at random. Unmarked numbers belong to inactive results. Calls follow the shape of the dose curve; as a rule, active = well fitted inhibition curve with a large enough effect; inconclusive = small, poorly fitted or top-dose-only effect; inactive = no such curve, though single readings can be large or run the other way.
# Target: Histone-lysine N-methyltransferase EHMT2 (Homo sapiens) (UniProt Q96KQ7)
# Assay: qHTS Assay for Inhibitors of Histone Lysine Methyltransferase G9a; also: nearly all actives have a fitted effect of over 75% in size
# Settings: G9a H3K9 monomethylation, AlphaScreen, 2 h; series mostly up to 59 µM; activity, negative = inhibition: at the top concentration
# How it was run: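 Readings reflect AlphaScreen signal from monomethyl-H3K9 antibody detection. HMT at 20 nM; substrate b-H3K9 500 nM; cofactor SAM 20 uM; 2 h RT reaction; compounds tested as titrations in qHTS with 15 min preincubation.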
# % is scaled to controls: 0 for no effect and ±100 for the full control effect; potency is read from the fitted curve at half-maximal effect.
# Chain of Histone-lysine N-methyltransferase EHMT2 (Homo sapiens) (Q96KQ7 913-1193 limits assumed): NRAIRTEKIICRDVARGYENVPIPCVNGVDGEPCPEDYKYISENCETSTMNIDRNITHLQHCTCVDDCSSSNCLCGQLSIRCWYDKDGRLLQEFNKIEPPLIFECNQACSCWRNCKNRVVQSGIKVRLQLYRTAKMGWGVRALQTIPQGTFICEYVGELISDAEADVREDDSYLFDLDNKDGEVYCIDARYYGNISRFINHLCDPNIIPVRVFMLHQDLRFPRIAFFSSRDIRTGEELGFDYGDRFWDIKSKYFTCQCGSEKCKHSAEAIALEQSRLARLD
SMILES,"activity, negative = inhibition",Potency
CCOc1ccc(NC(=O)c2c(NC(=O)Cc3ccccc3)sc3c2CCCCC3)cc1,–,1.12 µM (active)
Cc1csc(=Nc2ccccc2)n1CCO,–,28.2 µM (active)
CC(C)c1nnc(NC(=O)COC(=O)/C=C/c2ccc([N+](=O)[O-])cc2)s1,105% [at 102 µM],–
Cc1ccc(N2CC(c3nnc(Cc4ccccc4Cl)o3)CC2=O)cc1 (stereo not given),-22.7%,–
CC1(C)Cc2ccccc2-c2[nH]c(=S)[nH]c(=O)c21,–,10 µM (active)
Cc1nnc(C)n1-c1ccc(C(=O)Nc2cccc(Br)c2)cc1,-0.406%,–
CCc1cc2c(cc3c(=O)n(CC(=O)N4CCN(c5cc(Cl)ccc5C)CC4)ncn32)s1,0.716%,–
Cc1ccc(C)c(NS(=O)(=O)c2ccc(OCC(=O)NCc3cccnc3)cc2)c1,-5.51% [at 102 µM],–
Cc1ccc(/C=C(\C#N)C(=O)Nc2cc(C)ccc2C)cc1,1.04%,–
S=c1[nH]nc2c3c4c(sc3ncn12)CCCC4,–,1.12 µM (active)
O=C1[C@H]2[C@@H](c3ccc(F)cc3)N3C(=O)N(c4ccc(C(F)(F)F)cc4)C(=O)[C@@]3(Cc3ccccc3)[C@H]2C(=O)N1C1CCCCC1,1.06% [at 12.7 µM],–
Cc1cccc(N(C)C(=O)CS(=O)(=O)c2cccc3nsnc23)c1,9.05%,–
Cc1cccc(C(C)C)c1NC(=O)COC(=O)C1CC(=O)N(Cc2ccccc2)C1 (stereo not given),7.15% [at 0.501 µM],–
O=C(c1ccc2c(c1)N(Cc1ccc(Cl)cc1)C(=O)c1ccccc1S2(=O)=O)N1CCCCC1,-1.97%,–
Cc1cccc(N2C(=O)C3C(c4ccccc4)OC4(C(=O)c5ccccc5C4=O)C3C2=O)c1 (stereo not given),-13.5%,–
CN(C(=O)COC(=O)c1cc(=O)[nH]c2ccccc12)C1CCCCC1,-20.6% [at 2.33 µM],–
COc1cccc(N2CCN(S(=O)(=O)c3ccc4c(c3)CCCN4C(C)=O)CC2)c1,3.68%,–
O=C(Nc1cccc(NC(=O)N2CCN(c3ccccc3)CC2)c1)N1CCN(c2ccccc2)CC1,-38.9% [at 102 µM],–
CC1CCCCC12NC(=O)N(CC(=O)Nc1ccc(S(=O)(=O)Nc3ncccn3)cc1)C2=O (stereo not given),-10.5% [at 12.7 µM],–
Cc1ccc2nc(NC(=O)c3nc(SCc4ccccc4F)ncc3Cl)sc2c1,9.95%,–
CC(=O)Nc1ccc(S(=O)(=O)N2CCN(CCCOc3cc(C)ccc3C)CC2)cc1,-3.97% [at 12.7 µM],–
O=C(CCNC(=O)c1ccc(Br)cc1)NCCCc1ccccc1,6.39% [at 102 µM],–
O=C(Nc1nc2c(F)cc(F)cc2s1)C1COc2ccccc2O1 (stereo not given),-9.43% [at 102 µM],–
COc1ccc(Cl)cc1NC(=O)CN(C)Cc1ccc(OC)c(OC)c1,–,4.47 µM (active)
O=C(CS(=O)(=O)c1cccc2nsnc12)N1CCN(c2cccc(Cl)c2)CC1,4.58%,–

# Reference: PubChem BioAssay AID504332 (National Center for Advancing Translational Sciences (NCATS), 2011)
